Among all 16,000 compounds or so, about 5,100 (32%) were called active. Another 25% or so got no clear call; they are omitted. Calls follow the shape of the dose curve; as a rule, active = well fitted curve in the direction sought with a large enough effect; inconclusive = small, poorly fitted or top-dose-only effect, or effect the other way; inactive = no such curve, though single readings can be large or run the other way. This is one part of the list.
Molecular target: Cytochrome P450 3A4 (Homo sapiens) (UniProt P08684)
Sequence (P08684 whole entry, looked up): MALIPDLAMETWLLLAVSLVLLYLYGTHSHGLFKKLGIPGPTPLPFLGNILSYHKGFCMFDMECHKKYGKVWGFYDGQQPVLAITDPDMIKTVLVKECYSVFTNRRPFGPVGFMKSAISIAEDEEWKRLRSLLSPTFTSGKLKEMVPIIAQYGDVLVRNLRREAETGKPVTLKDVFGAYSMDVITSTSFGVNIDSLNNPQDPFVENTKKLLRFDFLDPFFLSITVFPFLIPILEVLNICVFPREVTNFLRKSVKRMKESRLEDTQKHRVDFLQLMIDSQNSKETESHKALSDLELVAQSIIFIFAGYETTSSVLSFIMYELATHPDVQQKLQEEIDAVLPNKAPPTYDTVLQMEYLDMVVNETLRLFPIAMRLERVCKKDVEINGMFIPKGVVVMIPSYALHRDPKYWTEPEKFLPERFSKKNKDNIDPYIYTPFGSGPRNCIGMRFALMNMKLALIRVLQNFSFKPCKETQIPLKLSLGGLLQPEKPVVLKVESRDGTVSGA
Experiment: Cytochrome panel assay with activity outcomes
Conditions: recombinant CYP, pro-luciferin dealkylation, luminescence, p450-cyp3a4; series mostly up to 57.1 µM
% is scaled to controls: 0 for no effect and ±100 for the full control effect.

AC50, active:
CN(C)C(=O)c1ccc(-c2cncnc2NCCN2CCOCC2)cc1 15.8 µM
Cc1nc(-c2cccnc2)sc1C(=O)Nc1ccc(Cl)cc1 14.1 µM
Cc1ccccc1OC1C(=O)N(Cc2ccc3c(c2)OCO3)C1c1sccc1C (configuration not stated) 0.794 µM
O=[N+]([O-])c1ccc(Nc2nc(N/N=C\c3ccc4c(c3)OCO4)nc(N3CCCCC3)n2)cc1 1.26 µM
CCCCOc1ccc(S(=O)(=O)Nc2cccnc2)cc1 2.51 µM
O=C1Nc2ccccc2/C1=N/c1sc2c(c1C(=O)NCCc1ccccc1)CCCC2 7.08 µM
N#Cc1cccc(-c2cncnc2NCc2ccccc2)c1 1.26 µM
CCCNC(=O)CSc1nc(-c2cccs2)cc(C(F)(F)F)n1 7.08 µM
O=C1C2=C(NC(=S)NC2c2ccc(Cl)cc2)NC(c2ccc(Cl)cc2)N1c1ccc(Cl)cc1 (configuration not stated) 2.82 µM
C[C@@H](C(=O)Nc1ccc2ccccc2c1)[C@@H]1C[C@@]1(C)[C@@H](NC(=O)c1ccncc1Cl)c1ccccc1 10 µM
COc1ccc(-n2c(=O)c(-c3cn(C)c4ccccc34)nc3cncnc32)cc1 20 µM
O=[N+]([O-])c1ccccc1/C=N/n1c(COc2ccccc2)n[nH]c1=S 5.01 µM
CCOc1cc(/C=N/NC(=O)COc2cccc(C)c2)ccc1OC(=O)c1cccs1 14.1 µM
COc1ccc2[nH]cc(CCNc3ccnc(-c4ccoc4)n3)c2c1 3.16 µM
O=C1c2ccccc2N[C@H](c2cc(Cl)cc(Cl)c2O)N1CCc1ccccn1 0.794 µM
CCOC(=O)c1sc(=N)n(-c2ccc(OC)cc2)c1C 7.08 µM
Cc1nnc(SCC(=O)N2CC(=O)Nc3ccccc32)n1Cc1ccccc1 7.94 µM
CN(Cc1ccco1)c1cc(-c2cccc(NS(C)(=O)=O)c2)ncn1 15.8 µM
CN(C)C(=O)c1ccc(-c2nccc(NCc3cccnc3)n2)cc1 15.8 µM
Cc1ccc(S(=O)(=O)N[C@@H](CCc2ccccc2)CC(=O)C(C)(C)C)cc1 1.58 µM
Cc1ccc(NCC(=O)N/N=C\c2ccc([N+](=O)[O-])o2)cc1 25.1 µM
O=C(CSc1nnc(-c2ccco2)n1-c1ccccc1)NCc1ccco1 15.8 µM
Cc1cccc(C(=O)N/N=C/c2ccc(OCC(=O)N3CCCCC3)cc2)c1 20 µM
COCCn1c(=O)c(C)nc2cnc(Oc3ccc(OC)cc3)nc21 15.8 µM
O=C(N/N=C1/C[C@@H](O)[C@@H](O)[C@@H]2[C@@H]3C(=O)N(Cc4ccc5c(c4)OCO5)C(=O)[C@H]3CC[C@@H]12)OCc1ccccc1 1.26 µM
COc1ccccc1-c1cncnc1-n1ccnc1 0.251 µM
Cc1cc(NC(=S)Nc2ccccc2)ccc1Br 20 µM
CCN1CCN(C(c2ccccn2)c2c(NC(=O)c3ccccc3)sc(C)c2C)CC1 (configuration not stated) 8.91 µM
Cc1cccc(/C(N)=N/OC(=O)CCCN2C(=O)c3ccccc3C2=O)c1 4.47 µM
Cn1nc(C(F)(F)F)c(/C=N/OC(=O)c2ccccc2Cl)c1SCc1ccc(Cl)cc1 7.08 µM
CCOC(=O)C1=C(COc2ccc(F)cc2Cl)NC(=O)NC1c1cc(C)ccc1C (configuration not stated) 6.31 µM
COc1cccc(-c2nc(NCc3ccccc3)c3ccccc3n2)c1 12.6 µM
C=CCn1c(SCc2ccc(C(=O)Nc3ccccc3)cc2)nnc1-c1ccccc1 4.47 µM
COc1cccc(Nc2ncc3nc(-c4ccc(F)cc4)c(=O)n(CCC#N)c3n2)c1 3.16 µM
Cc1nc(NC(=O)c2ccco2)sc1-c1csc(Nc2ccc(Cl)cc2Cl)n1 5.01 µM
Clc1ccc([C@H](Cn2ccnc2)OCc2csc3c(Cl)cccc23)c(Cl)c1 0.794 µM
Cc1ccc(SCCNC(=S)Nc2ccc(C)c(C)c2)cc1 6.31 µM
COc1cccc(Sc2cc(N3CCOCC3)nc(-c3ccccc3)n2)c1 0.794 µM
COc1cc(CNC2CCCC2)cc(Cl)c1OCc1ccccc1Cl 5.62 µM
COc1ccc(-c2nc3cnc(N4CCNCC4)nc3n(Cc3cccc(OC)c3)c2=O)cc1 15.8 µM
COc1cc(O)oc1C=Nc1ccc(Cl)cc1 15.8 µM

AC50, inactive:
N[C@H](C(=O)O)c1ccc(O)c(C(=O)O)c1
O=c1c(-c2ccc(F)cc2)nc2cnc(N3CCOCC3)nc2n1C[C@H]1CCCO1
CCOC(=O)c1nc(N)sc1C(=O)OCC
Cc1ccc(N2C(=O)C(Cl)=C(NCc3ccccc3)C2=O)c(C)c1
CC(C)(C)NC[C@H](O)COc1cccc2c1CCC(=O)N2
CCCCOc1ccccc1N
COc1cnc(NS(=O)(=O)c2ccc(N)cc2)nc1
CN(C)Cc1ccccc1-c1ccc2ncnc(NC3CCNCC3)c2c1
O=C(N/N=C/c1cccc(C(F)(F)F)c1)C1CCN(c2ncc(C(F)(F)F)cc2Cl)CC1
Cc1oc(-c2cccc(Cl)c2)[n+]([O-])c1C
C[C@@H]1[C@H]2CC[C@@H]3[C@@H]4CC=C5C[C@@H](N(C)C)CC[C@]5(C)[C@@H]4CC[C@@]32CN1C
O=C(O)[C@H]1C[C@H](C(=O)O)N1
Nc1nc(-c2ccccc2)cc(-c2ccccc2O)n1
COc1ccccc1C(=O)Nc1cc2c(ccc3ccccc32)oc1=O
CCN(CC)C(=O)CSc1nnc(-c2ccncc2)n1N
COC(=O)c1c(NC(=O)C(C)(C)C)sc2c1C(C(=O)OC)CC2 (configuration not stated)
COc1nc(/C(N)=N/O)nc(N2CCCCC2)n1
O=c1c(-c2cc(F)cc(F)c2)nc2cnc(Oc3ccccc3)nc2n1C1CC1
COc1ccc(CCC(C)Nc2cccc(F)c2)cc1 (configuration not stated)
Cc1nc2ccccc2nc(C)c1=NO
COCCn1c(=O)c(-c2cc(F)cc(F)c2)nc2cnc(N(C)C)nc21
CC1Cc2ccccc2N1C(=O)c1cc2c(=O)n3ccccc3nc2n1C (configuration not stated)
CC1(C)CCCN(C(=O)c2coc(=O)c(Br)c2)C1
c1ccc([C@@H]2CN3CCSC3=N2)cc1
Clc1cccc(Cl)c1NC1=NCCN1
CCOC(=O)Cc1csc(NC(=O)c2ccc(S(=O)(=O)N3CCCCC3)cc2)n1
O=C(NCCCN1CCN(c2ccccc2F)CC1)C1CCC(=O)N1C1CCCCC1 (configuration not stated)
O=C(c1cc(C(F)(F)F)cc(C(F)(F)F)c1)N1CCC2(CC1)CN(Cc1ccccc1)C2
CCS(=O)(=O)N1CCC(C(=O)NCc2ccc(F)cc2Cl)CC1
NC(=O)CCCC1=NS(=O)(=O)c2ccccc2N1
CC1CCC(NC(=O)CC(C)(C)Cc2nc3ccccc3c(=O)[nH]2)CC1 (configuration not stated)
CCN1CCC[C@@H]1CNC(=O)c1cc(S(N)(=O)=O)ccc1OC
N#CCCn1c(=O)c(-c2ccc(F)cc2)nc2cnc(N3CCOCC3)nc21
CC(C)OC(=O)c1cc2c(OC[C@@H](O)CNC(C)(C)C)cccc2[nH]1
N#CCCn1c(=O)c(-c2ccccc2)nc2cnc(Nc3ccccc3)nc21
Cn1c(=O)c2c(ncn2C[C@@H](O)CO)n(C)c1=O
Cc1cc2nc(SCCOC(=O)Nc3ccc(Cl)cc3)nc(C)c2cc1C
O=C(O)[C@H]1CN(CCCP(=O)(O)O)CCN1
CCc1nc(N[C@H](C(=O)O)C(C)CC)c2oc3ccccc3c2n1 (some centres not stated)
Cc1nc2cnc(N(C)C)nc2n(-c2ccccc2)c1=O
CCOC(=O)c1ccc(S(=O)(=O)N2CCN(C)CC2)cc1
CCc1cc(C(=O)NNC(=S)NCC2CCCO2)cs1 (configuration not stated)

activity, negative = inhibition, inactive:
NC([N-]/N=C/c1ccccn1)=[S]=[Fe].O=S(=O)(O)O -4.8% [at 11.4 µM]
Cc1ccc(S(=O)(=O)NC(=O)OC23COCN2COC3)cc1 -8.25% [at 11.4 µM]
O=C(N[C@@]1(C(=O)O)C[C@@H]1c1ccccc1)c1ccccc1 -6.56% [at 11.4 µM]
Cc1cccc(C)c1OC[C@H](C)N -12.4% [at 25.6 µM]
CC(C)=NO[C@@H](C)c1cn([C@@H]2COC[C@@H]2O)nn1 -6.38% [at 11.4 µM]
O=C(O)c1ccc(C(=O)O)c(C(=O)O)c1.[NH-][C@@H]1CCCC[C@@H]1[NH-].[Pt] 18.9% [at 11.4 µM]
C[N+](C)(C)c1nc(N)nc2c1ncn2[C@H]1O[C@@H](CO)[C@@H](O)[C@H]1O 16.1% [at 11.4 µM]
O=C1c2ccccc2C(=O)c2c1ccc(C(=O)O)c2-c1ccc2ccccc2c1 -2.24% [at 11.4 µM]
Cc1ccc2[nH]c(-c3ccccc3)c(CN(C)C)c(=O)c2c1 9.06% [at 2.29 µM]
CC(C)C12CC[C@@]3(CC[C@H]4[C@@](C)(CCC[C@]4(C)C(=O)O)[C@@H]3C1)[C@@H](CN)C2 -9.26% [at 11.4 µM]
Nc1nc(-c2cc(-c3cccc4ccccc34)nc(N)n2)cc(-c2cccc3ccccc23)n1 6.26% [at 11.4 µM]
CC(C)[C@H](Sc1nc(N)nc2nc[nH]c12)C(=O)O -2.83% [at 11.4 µM]
COCCn1c(C)cc(C2=NNC(=Nc3ccc(F)cc3)SC2)c1C 15.3% [at 11.4 µM]
NS(=O)(=O)c1cc(C(=O)O)c(O)c2ccccc12 -3.6% [at 11.4 µM]

— PubChem BioAssay AID1851 (National Center for Advancing Translational Sciences (NCATS), 2009)
